Measurements: the supplement of paper PMC8975748
Where a name gives a salt, the structure may show the parent alone.

The compounds below were run on Saccharomyces cerevisiae BY4741 SeMeCo community (assay: z-score of subpopulation abundance vs DMSO median, subpopulation auxotrophic for LU; higher = larger share of this subpopulation than in DMSO controls). Details: 10 µM; 24 h; SM minimal medium; subpopulation (auxotrophy): LU.
Experimental: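 Fluorescent four-plasmid SeMeCo (self-establishing metabolically cooperating S. cerevisiae BY4741 community; plasmids pH-mRuby2, pL-mWasabi, pU-eCFP, pM-TagRFP657) was grown 24 h in minimal SM medium with each Selleck FDA-approved drug at 10 µM in 384-well plates. Cells were fixed and imaged by high-content confocal microscopy. For each auxotrophic subpopulation (and the prototroph), a z-score gives the deviation from the DMSO vehicle-control population median.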

SMILES	z-score of subpopulation abundance
CC(NC(C)(C)C)C(=O)c1cccc(Cl)c1 (centres undefined) [Amfebutamone (Bupropion) HCl]	0.12
CCOC(=O)Nc1ccc(NCc2ccc(F)cc2)cc1N [Retigabine]	-1.25
CN1c2ccccc2C(NCCCCCCC(=O)O)c2ccc(Cl)cc2S1(=O)=O (centres undefined) [Tianeptine sodium]	-0.24
C[C@H]1O[C@H](O[C@H]2[C@H](O)[C@@H](O)[C@@H](O)[C@H](O)[C@@H]2O)[C@@H](N)C[C@@H]1NC(=N)C(=O)O [Kasugamycin hydrochloride]	0.49
N#Cc1nn(-c2c(Cl)cc(C(F)(F)F)cc2Cl)c(N)c1[S+]([O-])C(F)(F)F (centres undefined) [Fipronil]	0.06
O=c1[nH]c2ccccc2n1CCCN1CCC(n2c(=O)[nH]c3cc(Cl)ccc32)CC1 [Domperidone]	0.48
CN1[C@@H]2C[C@@H](OC(=O)[C@H](CO)c3ccccc3)C[C@H]1[C@@H]1O[C@@H]12 [Scopolamine HBr trihydrate]	-0.6
CNC1CC(N)C(O)C(OC2OC(CO)C(O)C3OC4(OC(C(N)CO)C(O)C(O)C4O)OC23)C1O (centres undefined) [Hygromycin B]	0.34
C=C[C@H]1CN2CC[C@H]1C[C@H]2[C@H](O)c1ccnc2ccccc12 [Cinchonidine]	0.59
CCN1CC2(OC(=O)c3ccccc3NC(C)=O)CCC(OC)C34C1C(CC23)C1(O)CC(OC)C2CC4C1(O)C2OC (centres undefined) [Lappaconitine]	0.55
CCOC(=O)Nc1ccc(NCc2ccc(F)cc2)cc1N [Retigabine 2HCl]	-0.86
COc1ccc(C(CN(C)C)C2(O)CCCCC2)cc1 (centres undefined) [Venlafaxine]	0.97
CC[C@H]1[C@@H]2C[C@H]3[C@@H]4N(C)c5ccccc5[C@]45C[C@@H]([C@@H]2[C@H]5O)N3[C@@H]1O [Ajmaline]	-0.26
COc1ccc2[nH]cc(CCN)c2c1 [5-Methoxytryptamine]	1.01
CN1[C@@H]2CC[C@H]1C[C@@H](OC(=O)C(CO)c1ccccc1)C2 (some centres undefined) [Atropine sulfate monohydrate]	-0.08
N[C@@H]1C[C@H]1c1ccccc1 [Tranylcypromine (2-PCPA) HCl]	-0.31
CC(C)N(CCC(C(N)=O)(c1ccccc1)c1ccccn1)C(C)C (centres undefined) [Disopyramide]	-0.22

SMILES	z-score of subpopulation abundance
CCCN1C[C@H](CSC)C[C@@H]2c3cccc4[nH]cc(c34)C[C@H]21 [Pergolide Mesylate]	-0.8
CC(C)(O)C(Cl)(Cl)Cl [Chlorobutanol]	0.52
CC[N+](C)(CC)CCOC(=O)C(O)(c1ccccc1)c1ccccc1 [Methylbenactyzine Bromide]	-0.58
CN(C)C(=O)Oc1ccc[n+](C)c1 [Pyridostigmine Bromide]	0.57
Oc1cc(Cl)ccc1Oc1ccc(Cl)cc1Cl [Triclosan]	-0.23
COc1ccc(C(CN(C)C)C2(O)CCCCC2)cc1 (centres undefined) [Venlafaxine HCl]	-0.06
CN(C)[C@@H]1C(=O)C(C(N)=O)=C(O)[C@@]2(O)C(=O)C3=C(O)c4c(O)cccc4[C@@](C)(O)[C@H]3[C@H](O)[C@@H]12 [Oxytetracycline (Terramycin)]	0.73
O=C(O[C@H]1C[N+]2(CCCOc3ccccc3)CCC1CC2)C(O)(c1cccs1)c1cccs1 [Aclidinium Bromide]	0.07
Cc1cc(O)ccc1Cl [Chlorocresol]	-0.74
COc1ccc2c(c1)[C@]13CCCC[C@@H]1[C@H](C2)N(C)CC3 [Dextromethorphan hydrobromide hydrate]	0.05
COc1cc2c(cc1OC)C1CC(=O)C(CC(C)C)CN1CC2 (centres undefined) [Tetrabenazine (Xenazine)]	-0.11
C=CN1CCCC1=O.II [Povidone iodine]	0.69
C[C@@H]1O[C@@H](O[C@H]2C[C@@H](O)[C@]3(CO)[C@H]4[C@H](O)C[C@]5(C)[C@@H](C6=CC(=O)OC6)CC[C@]5(O)[C@@H]4CC[C@]3(O)C2)[C@H](O)[C@H](O)[C@H]1O [Ouabain]	-0.53
C[C@@H]1CC[C@H]2[C@@H](C)C(=O)O[C@@H]3O[C@@]4(C)CC[C@@H]1[C@]32OO4 [Artemisinin]	-0.94
CN1C(=O)COc2c(C(=O)NC3CN4CCC3CC4)cc(Cl)cc21 (centres undefined) [Azasetron HCl]	-0.43
COC(=O)C1=CCCN(C)C1 [Arecoline HBr]	0.1
CC1(C)SC2C(N)C(=O)N2C1C(=O)O (centres undefined) [6-Aminopenicillanic acid]	0.32
